Holding throughout (assay): DAPPL (digital affinity profiling via proximity ligation, sequencing); 10 mM Tris-HCl pH 7.5, 50 mM NaCl, 1 mM DTT, 4% glycerol, room temperature, 30 min; GST-TFs on glutathione beads, 16-mer random dsDNA library, 0.1% formaldehyde crosslink after washing; high values mean tight binding
Test [1] addresses T1, FEV (Homo sapiens, UniProt Q99581 1-238).
T1 sequence: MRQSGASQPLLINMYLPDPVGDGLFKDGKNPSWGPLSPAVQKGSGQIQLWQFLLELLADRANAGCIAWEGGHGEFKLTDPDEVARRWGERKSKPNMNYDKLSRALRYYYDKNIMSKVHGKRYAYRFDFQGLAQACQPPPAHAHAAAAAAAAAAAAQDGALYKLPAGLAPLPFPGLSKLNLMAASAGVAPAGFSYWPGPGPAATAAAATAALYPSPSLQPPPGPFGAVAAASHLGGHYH
The following applies: protein: recombinant; tags: N-terminal GST; dsDNA, one strand shown. The gist of the method: (§1)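 Binding signal is defined as a hexamer's read frequency for one factor over its frequency for the tag-only sample. To obtain reads, GST-fused human transcription factors were expressed in yeast, captured on glutathione beads, barcoded with DNA and pooled with that sample. Pools met 200 nmole of a 16-mer random double-stranded DNA library in Tris/NaCl/DTT/glycerol buffer for 30 min at room temperature before washing, 0.1% formaldehyde crosslinking, proximity ligation (BsaI/T4 ligase, 1 h, 37 °C), PCR and Illumina NextSeq500 sequencing.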

In test [2] the target is ETV5 (Homo sapiens, UniProt P41161 1-510). The note with it: protein: recombinant; tags: N-terminal GST; dsDNA, one strand shown. Put shortly:
as §1

The target in test [3] is HSF1 (Homo sapiens, UniProt Q00613 1-529). The following applies: protein: recombinant; tags: N-terminal GST; chain copies: 3; dsDNA, one strand shown. The gist of the method:
as §1

Test [4] concerns the target T2, SPIC (Homo sapiens, UniProt Q8N5J4 1-248).
T2 sequence: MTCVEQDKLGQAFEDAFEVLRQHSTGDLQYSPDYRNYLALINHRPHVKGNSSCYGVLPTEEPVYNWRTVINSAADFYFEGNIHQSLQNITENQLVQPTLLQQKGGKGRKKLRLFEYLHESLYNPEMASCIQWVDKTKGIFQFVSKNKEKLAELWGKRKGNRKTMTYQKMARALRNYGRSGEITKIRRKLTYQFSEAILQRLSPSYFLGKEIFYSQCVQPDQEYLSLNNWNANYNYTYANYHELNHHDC
The following applies: protein: recombinant; tags: N-terminal GST; dsDNA, one strand shown. Put shortly: as §1

Test [5] addresses ELF4 (Homo sapiens, UniProt Q99607 1-663). The following applies: protein: recombinant; tags: N-terminal GST; dsDNA, one strand shown. Put shortly: as §1
The target in test [6] is T3, ELK4 (Homo sapiens, UniProt P28324-2 1-405).
T3 sequence: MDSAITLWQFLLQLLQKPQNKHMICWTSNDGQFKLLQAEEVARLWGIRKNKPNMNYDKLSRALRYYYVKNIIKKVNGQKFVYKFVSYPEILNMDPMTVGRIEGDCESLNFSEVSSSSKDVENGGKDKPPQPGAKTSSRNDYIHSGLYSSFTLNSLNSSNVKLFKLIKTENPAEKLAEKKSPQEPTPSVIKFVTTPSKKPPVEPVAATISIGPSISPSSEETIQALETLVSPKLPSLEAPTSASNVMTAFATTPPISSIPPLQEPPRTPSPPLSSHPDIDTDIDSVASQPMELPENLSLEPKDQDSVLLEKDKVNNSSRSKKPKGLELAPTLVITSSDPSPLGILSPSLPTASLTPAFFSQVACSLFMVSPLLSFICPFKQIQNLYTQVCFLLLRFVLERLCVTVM
The following applies: protein: recombinant; tags: N-terminal GST; dsDNA, one strand shown. The gist of the method:
as §1

Test [7] deals with T4, ETV2 (Homo sapiens, UniProt O00321 1-342).
T4 sequence: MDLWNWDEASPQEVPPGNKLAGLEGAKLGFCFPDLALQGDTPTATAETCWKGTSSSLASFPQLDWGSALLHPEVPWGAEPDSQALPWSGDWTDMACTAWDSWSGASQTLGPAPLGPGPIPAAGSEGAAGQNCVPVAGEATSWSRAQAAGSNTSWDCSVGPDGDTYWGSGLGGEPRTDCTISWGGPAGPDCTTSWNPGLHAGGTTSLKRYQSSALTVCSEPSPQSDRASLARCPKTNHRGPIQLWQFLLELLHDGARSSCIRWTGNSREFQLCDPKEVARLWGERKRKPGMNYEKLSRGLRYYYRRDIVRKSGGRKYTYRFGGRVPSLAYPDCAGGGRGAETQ
The following applies: protein: recombinant; tags: N-terminal GST; dsDNA, one strand shown. Put shortly: as §1

Test [8] concerns the target T5, ELF3 (Homo sapiens, UniProt P78545 1-371).
T5 sequence: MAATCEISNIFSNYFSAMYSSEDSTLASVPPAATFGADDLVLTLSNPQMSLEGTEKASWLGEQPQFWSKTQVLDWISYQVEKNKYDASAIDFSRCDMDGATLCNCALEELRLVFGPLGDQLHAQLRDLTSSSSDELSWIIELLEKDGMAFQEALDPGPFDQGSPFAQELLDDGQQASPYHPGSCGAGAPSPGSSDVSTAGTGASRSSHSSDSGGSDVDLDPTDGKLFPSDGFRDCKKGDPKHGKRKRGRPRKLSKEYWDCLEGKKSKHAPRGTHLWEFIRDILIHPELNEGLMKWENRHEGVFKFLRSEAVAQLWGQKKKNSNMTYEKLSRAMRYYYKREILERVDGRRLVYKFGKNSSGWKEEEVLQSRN
The following applies: protein: recombinant; tags: N-terminal GST; dsDNA, one strand shown. The gist of the method: as §1

Test [9] addresses CRX (Homo sapiens, UniProt O43186 1-299). The note with it: protein: recombinant; tags: N-terminal GST; dsDNA, one strand shown. Put shortly:
as §1

Test [10] deals with ETV1 (Homo sapiens, UniProt P50549 1-477). The following applies: protein: recombinant; tags: N-terminal GST; dsDNA, one strand shown. The gist of the method:
as §1

Test [11] deals with T6, ERF (Homo sapiens, UniProt P50548 1-548).
T6 sequence: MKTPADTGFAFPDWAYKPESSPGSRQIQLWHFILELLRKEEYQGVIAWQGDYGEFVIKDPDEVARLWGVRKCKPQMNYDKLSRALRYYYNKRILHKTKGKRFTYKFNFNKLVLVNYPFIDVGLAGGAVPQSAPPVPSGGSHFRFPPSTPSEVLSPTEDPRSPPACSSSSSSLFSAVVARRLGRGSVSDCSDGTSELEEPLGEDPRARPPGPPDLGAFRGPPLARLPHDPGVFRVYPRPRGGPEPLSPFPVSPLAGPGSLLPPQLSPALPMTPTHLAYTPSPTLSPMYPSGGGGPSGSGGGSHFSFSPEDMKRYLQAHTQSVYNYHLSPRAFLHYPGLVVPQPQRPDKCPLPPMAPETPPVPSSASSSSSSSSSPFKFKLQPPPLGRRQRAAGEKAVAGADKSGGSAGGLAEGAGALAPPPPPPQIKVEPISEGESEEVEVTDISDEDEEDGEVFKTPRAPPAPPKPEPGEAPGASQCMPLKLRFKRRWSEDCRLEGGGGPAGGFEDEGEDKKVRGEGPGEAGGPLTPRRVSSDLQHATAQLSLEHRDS
The note with it: protein: recombinant; tags: N-terminal GST; dsDNA, one strand shown. The gist of the method: as §1

The target of test [12] is T7, ETV3L (Homo sapiens, UniProt Q6ZN32 1-361).
T7 sequence: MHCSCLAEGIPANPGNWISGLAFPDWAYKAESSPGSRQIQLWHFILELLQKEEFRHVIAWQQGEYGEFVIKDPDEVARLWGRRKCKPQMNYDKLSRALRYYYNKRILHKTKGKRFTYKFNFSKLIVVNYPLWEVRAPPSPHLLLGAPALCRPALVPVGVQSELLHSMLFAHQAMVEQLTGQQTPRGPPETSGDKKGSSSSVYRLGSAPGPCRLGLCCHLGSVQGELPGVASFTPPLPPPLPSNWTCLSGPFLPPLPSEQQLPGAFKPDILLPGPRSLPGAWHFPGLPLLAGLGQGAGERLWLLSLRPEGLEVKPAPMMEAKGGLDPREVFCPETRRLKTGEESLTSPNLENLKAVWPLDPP
The note with it: protein: recombinant; tags: N-terminal GST; dsDNA, one strand shown. The gist of the method:
as §1

In test [13] the target is T8, ETS2 (Homo sapiens, UniProt P15036 1-469).
T8 sequence: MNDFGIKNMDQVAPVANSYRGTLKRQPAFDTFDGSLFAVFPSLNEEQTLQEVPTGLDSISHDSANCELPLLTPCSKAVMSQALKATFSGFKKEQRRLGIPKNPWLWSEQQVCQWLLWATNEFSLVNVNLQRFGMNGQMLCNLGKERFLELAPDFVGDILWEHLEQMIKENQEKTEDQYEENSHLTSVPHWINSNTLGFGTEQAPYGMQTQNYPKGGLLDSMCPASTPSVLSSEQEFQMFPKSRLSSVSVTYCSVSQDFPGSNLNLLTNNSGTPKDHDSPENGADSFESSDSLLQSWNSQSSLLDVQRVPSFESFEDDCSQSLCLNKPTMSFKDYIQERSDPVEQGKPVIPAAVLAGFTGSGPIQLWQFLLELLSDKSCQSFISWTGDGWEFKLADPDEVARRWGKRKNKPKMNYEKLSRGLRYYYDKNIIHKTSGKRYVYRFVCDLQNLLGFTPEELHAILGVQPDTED
The note with it: protein: recombinant; tags: N-terminal GST; dsDNA, one strand shown. Put shortly: as §1

The target of test [14] is T9, SPDEF (Homo sapiens, UniProt O95238 1-335).
T9 sequence: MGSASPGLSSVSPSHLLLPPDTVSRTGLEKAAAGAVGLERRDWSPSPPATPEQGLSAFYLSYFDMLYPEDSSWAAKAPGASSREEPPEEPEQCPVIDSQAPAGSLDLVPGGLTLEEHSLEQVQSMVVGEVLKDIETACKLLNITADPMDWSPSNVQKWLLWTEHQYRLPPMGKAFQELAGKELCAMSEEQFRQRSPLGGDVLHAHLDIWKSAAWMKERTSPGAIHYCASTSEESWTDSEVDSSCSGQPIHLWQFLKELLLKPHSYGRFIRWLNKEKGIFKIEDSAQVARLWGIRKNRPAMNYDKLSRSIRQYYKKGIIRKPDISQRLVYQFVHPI
The following applies: protein: recombinant; tags: N-terminal GST; dsDNA, one strand shown. Put shortly:
as §1

For test [15], the target named is T10, ETV7 (Homo sapiens, UniProt Q9Y603 1-341).
T10 sequence: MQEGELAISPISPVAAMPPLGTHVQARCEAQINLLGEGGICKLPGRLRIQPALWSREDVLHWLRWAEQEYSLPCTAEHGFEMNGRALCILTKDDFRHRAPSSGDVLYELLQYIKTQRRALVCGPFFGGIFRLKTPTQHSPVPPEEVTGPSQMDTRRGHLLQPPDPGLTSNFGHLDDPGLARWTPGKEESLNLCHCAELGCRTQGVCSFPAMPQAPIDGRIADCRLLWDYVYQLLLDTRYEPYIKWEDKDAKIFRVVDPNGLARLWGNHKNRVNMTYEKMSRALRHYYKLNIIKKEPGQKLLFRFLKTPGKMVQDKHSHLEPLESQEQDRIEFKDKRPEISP
The following applies: protein: recombinant; tags: N-terminal GST; dsDNA, one strand shown. Put shortly:
as §1

The target of test [16] is T11, ELF5 (Homo sapiens, UniProt Q9UKW6-2 1-255).
T11 sequence: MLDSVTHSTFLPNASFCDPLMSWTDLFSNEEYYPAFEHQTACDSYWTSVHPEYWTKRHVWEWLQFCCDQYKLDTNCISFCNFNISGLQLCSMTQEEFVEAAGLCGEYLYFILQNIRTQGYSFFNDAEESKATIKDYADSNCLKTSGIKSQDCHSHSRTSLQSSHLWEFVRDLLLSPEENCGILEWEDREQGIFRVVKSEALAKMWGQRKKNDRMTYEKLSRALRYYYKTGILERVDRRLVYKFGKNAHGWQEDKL
The note with it: protein: recombinant; tags: N-terminal GST; dsDNA, one strand shown. Put shortly: as §1

The target of test [17] is T12, ETV3 (Homo sapiens, UniProt P41162-2 1-143).
T12 sequence: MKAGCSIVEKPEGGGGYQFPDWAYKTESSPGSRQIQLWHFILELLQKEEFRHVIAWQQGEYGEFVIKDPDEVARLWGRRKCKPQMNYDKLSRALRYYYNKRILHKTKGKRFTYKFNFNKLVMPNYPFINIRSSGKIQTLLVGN
The following applies: protein: recombinant; tags: N-terminal GST; dsDNA, one strand shown. Put shortly: as §1

In test [18] the target is ETV6 (Homo sapiens, UniProt P41212 1-452). The note with it: protein: recombinant; tags: N-terminal GST; dsDNA, one strand shown. Put shortly:
as §1

Data on one sequence can be found in publication PMC7862700, “An all-to-all approach to the identification of sequence-specific readers for epigenetic DNA modifications on cytosine”.

Chain of CRX (O43186 whole entry): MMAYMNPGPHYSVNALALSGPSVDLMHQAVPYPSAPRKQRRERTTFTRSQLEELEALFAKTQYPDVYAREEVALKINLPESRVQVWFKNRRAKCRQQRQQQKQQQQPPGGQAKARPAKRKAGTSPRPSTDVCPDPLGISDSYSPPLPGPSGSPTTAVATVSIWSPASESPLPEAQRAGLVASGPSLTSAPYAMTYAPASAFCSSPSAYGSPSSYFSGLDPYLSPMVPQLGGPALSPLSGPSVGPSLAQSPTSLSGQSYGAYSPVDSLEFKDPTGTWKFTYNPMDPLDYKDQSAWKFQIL
Chain of ETV1 (P50549 whole entry): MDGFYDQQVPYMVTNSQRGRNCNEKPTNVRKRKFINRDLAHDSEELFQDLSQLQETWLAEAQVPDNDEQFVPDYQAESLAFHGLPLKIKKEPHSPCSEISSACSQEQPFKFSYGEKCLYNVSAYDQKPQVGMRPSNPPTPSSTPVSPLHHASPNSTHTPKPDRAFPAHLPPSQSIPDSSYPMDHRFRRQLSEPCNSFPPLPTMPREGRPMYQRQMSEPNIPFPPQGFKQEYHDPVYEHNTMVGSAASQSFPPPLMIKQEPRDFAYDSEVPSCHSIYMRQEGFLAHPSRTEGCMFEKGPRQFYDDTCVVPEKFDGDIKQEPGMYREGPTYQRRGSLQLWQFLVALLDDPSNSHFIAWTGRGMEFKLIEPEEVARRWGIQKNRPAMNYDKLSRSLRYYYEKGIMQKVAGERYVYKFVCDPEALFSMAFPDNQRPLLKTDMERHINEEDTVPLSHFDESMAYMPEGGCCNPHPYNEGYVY
Chain of HSF1 (Q00613 whole entry): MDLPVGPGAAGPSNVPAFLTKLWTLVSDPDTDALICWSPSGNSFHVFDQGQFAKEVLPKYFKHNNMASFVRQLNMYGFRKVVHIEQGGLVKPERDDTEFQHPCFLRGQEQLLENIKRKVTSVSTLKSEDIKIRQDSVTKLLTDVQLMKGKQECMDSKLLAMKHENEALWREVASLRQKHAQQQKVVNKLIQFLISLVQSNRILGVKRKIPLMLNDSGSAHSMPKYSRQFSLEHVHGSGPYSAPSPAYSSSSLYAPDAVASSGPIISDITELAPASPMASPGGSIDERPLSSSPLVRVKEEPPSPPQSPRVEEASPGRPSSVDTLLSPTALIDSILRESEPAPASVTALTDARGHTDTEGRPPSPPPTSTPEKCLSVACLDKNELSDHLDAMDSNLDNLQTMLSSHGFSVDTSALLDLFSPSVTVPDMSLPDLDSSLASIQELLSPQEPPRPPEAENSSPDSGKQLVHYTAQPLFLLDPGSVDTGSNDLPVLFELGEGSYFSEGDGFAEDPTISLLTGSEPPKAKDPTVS
Chain of ETV6 (P41212 whole entry): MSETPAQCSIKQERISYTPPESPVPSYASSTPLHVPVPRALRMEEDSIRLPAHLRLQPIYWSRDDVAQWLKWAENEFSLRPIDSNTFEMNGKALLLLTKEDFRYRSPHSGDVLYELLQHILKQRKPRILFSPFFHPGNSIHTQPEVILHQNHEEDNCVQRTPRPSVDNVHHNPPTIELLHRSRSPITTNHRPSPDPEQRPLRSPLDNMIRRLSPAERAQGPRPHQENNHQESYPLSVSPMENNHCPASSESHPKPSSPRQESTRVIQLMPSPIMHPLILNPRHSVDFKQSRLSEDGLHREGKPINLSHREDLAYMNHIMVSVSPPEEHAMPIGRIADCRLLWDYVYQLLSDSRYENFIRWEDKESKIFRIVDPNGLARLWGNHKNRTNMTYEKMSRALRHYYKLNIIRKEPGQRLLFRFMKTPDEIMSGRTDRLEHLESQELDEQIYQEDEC
Chain of ETV5 (P41161 whole entry): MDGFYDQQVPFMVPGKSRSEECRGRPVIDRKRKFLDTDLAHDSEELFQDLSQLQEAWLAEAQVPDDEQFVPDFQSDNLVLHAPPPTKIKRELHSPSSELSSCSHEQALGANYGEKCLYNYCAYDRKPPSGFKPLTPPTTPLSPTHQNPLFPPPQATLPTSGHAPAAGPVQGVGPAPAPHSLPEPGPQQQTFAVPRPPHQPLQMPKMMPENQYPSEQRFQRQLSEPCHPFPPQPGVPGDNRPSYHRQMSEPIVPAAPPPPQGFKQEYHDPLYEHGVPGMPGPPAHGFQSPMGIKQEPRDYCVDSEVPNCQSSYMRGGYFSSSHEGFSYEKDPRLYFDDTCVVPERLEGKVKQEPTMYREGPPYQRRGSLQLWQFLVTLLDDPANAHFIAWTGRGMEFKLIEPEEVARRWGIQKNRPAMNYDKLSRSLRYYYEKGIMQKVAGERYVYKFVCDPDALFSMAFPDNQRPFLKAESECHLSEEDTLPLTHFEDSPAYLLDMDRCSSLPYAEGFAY
Chain of ELF4 (Q99607 whole entry): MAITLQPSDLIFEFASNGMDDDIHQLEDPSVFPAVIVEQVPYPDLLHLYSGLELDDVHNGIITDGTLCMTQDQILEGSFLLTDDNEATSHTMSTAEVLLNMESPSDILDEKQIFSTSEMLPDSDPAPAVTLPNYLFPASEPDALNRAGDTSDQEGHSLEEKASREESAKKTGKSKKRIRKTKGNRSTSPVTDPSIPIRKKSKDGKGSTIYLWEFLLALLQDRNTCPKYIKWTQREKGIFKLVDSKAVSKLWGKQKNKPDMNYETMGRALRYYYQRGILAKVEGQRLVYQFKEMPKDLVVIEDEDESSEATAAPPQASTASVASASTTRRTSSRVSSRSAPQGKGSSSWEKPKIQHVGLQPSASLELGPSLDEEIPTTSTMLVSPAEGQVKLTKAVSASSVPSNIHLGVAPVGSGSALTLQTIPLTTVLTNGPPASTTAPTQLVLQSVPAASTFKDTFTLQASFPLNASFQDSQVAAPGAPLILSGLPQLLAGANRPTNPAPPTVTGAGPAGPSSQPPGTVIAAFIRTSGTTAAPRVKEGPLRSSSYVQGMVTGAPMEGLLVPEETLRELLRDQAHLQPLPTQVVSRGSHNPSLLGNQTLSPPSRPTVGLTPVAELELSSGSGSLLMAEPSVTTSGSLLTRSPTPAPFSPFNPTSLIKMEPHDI

As for ACTACC, the binding signal in [1] was 1.55 fold enrichment (6-mer frequency, TF over GST control); in test [2], 1.64 fold enrichment (6-mer frequency, TF over GST control); in test [3], 1.09 fold enrichment (6-mer frequency, TF over GST control); in test [4], 1.58 fold enrichment (6-mer frequency, TF over GST control); in [5], 1.66 fold enrichment (6-mer frequency, TF over GST control); in [6] it was 1.59 fold enrichment (6-mer frequency, TF over GST control). Besides, the binding signal in [7] was 1.72 fold enrichment (6-mer frequency, TF over GST control); in test [8], 1.58 fold enrichment (6-mer frequency, TF over GST control); in [9], 1.1 fold enrichment (6-mer frequency, TF over GST control); in [10], 1.59 fold enrichment (6-mer frequency, TF over GST control); in test [11], 1.72 fold enrichment (6-mer frequency, TF over GST control); in test [12], 1.6 fold enrichment (6-mer frequency, TF over GST control). The binding signal in test [13] was 1.7 fold enrichment (6-mer frequency, TF over GST control); in test [14], 1.61 fold enrichment (6-mer frequency, TF over GST control); in test [15], 1.55 fold enrichment (6-mer frequency, TF over GST control); in test [16] it was 1.76 fold enrichment (6-mer frequency, TF over GST control); in [17], 1.7 fold enrichment (6-mer frequency, TF over GST control); in test [18], 1.74 fold enrichment (6-mer frequency, TF over GST control).
